# Data as given in publication PMC11062922 (Nature Chemical Biology, 2023).
# Read-outs that look alike come from different tables or passages of the source.
# What was measured:
# Set-up in all cases: species or system human, MV4-11 + K-562 + COLO205 + SK-N-BE2 + OVCAR-8
# ACVR1B = conditions: read-out: apparent Kd, n = 1
# CDC42 = conditions: read-out: apparent Kd; compound concentrations:100 nM and 1000 nM (sheet 'Samples'); n = 1
# TGFBR1 = conditions: read-out: apparent Kd, n = 1
# CSNK1A1 = conditions: read-out: apparent Kd, n = 1
# CSNK1D = conditions: read-out: apparent Kd, n = 1
# CSNK1E = conditions: read-out: apparent Kd, n = 1
# MAP2K4 = conditions: read-out: apparent Kd; compound concentrations:100 nM and 1000 nM (sheet 'Samples'); n = 1
# CIT = conditions: read-out: apparent Kd, compound concentrations: 100 nM and 1000 nM (sheet 'Samples'), n = 1
# DJA1 = test system: T1, DJA1; conditions: read-out: apparent Kd; compound concentrations: 100 nM and 1000 nM (sheet 'Samples'), CATDS: 6.7999729986940594E-2; n = 1
# T1 construct: gene DNAJA1
# GAK = conditions: read-out: apparent Kd; compound concentrations: 100 nM and 1000 nM (sheet 'Samples'), CATDS: 6.3982915513231806E-2; n = 1
# MAPK10 = conditions: read-out: apparent Kd; compound concentrations: 100 nM and 1000 nM (sheet 'Samples'), CATDS: 7.0993589128773599E-2; n = 1
# MAPK14 = conditions: read-out: apparent Kd, compound concentrations: 100 nM and 1000 nM (sheet 'Samples'), n = 1
# MAPK9 = conditions: read-out: apparent Kd; compound concentrations: 100 nM and 1000 nM (sheet 'Samples'), CATDS: 6.4345745846517005E-2; n = 1
# MAPKAPK2 = conditions: read-out: apparent Kd, compound concentrations: 100 nM and 1000 nM (sheet 'Samples'), n = 1
# PKN3 = conditions: read-out: apparent Kd, compound concentrations: 100 nM and 1000 nM (sheet 'Samples'), n = 1
# PRKCQ = conditions: read-out: apparent Kd; compound concentrations: 100 nM and 1000 nM (sheet 'Samples'), CATDS: 6.9749841239759497E-2; n = 1
# ADCK1 = conditions: read-out: apparent Kd; compound concentrations:100 nM and 1000 nM (sheet 'Samples'); n = 1
# PIK3CA = conditions: read-out: apparent Kd; compound concentrations:100 nM and 1000 nM (sheet 'Samples'); n = 1
# PIK3CD = conditions: read-out: apparent Kd; compound concentrations:100 nM and 1000 nM (sheet 'Samples'); n = 1
# PKN1 = conditions: read-out: apparent Kd; compound concentrations:100 nM and 1000 nM (sheet 'Samples'); n = 1
# PKN2 = conditions: read-out: apparent Kd; compound concentrations:100 nM and 1000 nM (sheet 'Samples'); n = 1
# RAB5C = conditions: read-out: apparent Kd; compound concentrations:100 nM and 1000 nM (sheet 'Samples'); n = 1
# TTN = conditions: read-out: apparent Kd; compound concentrations:100 nM and 1000 nM (sheet 'Samples'); n = 1
# GRK6 = conditions: read-out: apparent Kd; compound concentrations: 100 nM and 1000 nM (sheet 'Samples'), CATDS: 0.11057023586935499; n = 1
# [1] = compound concentrations:100 nM and 1000 nM (sheet 'Samples')
smiles,measurement,setting,value
Cl.NC(=O)c1ccc(-c2nc(-c3ccccn3)c(-c3ccc4c(c3)OCO4)[nH]2)cc1 [SB-431542-A],potency estimated from few doses,ACVR1B; [1],1.14 µM
same,potency estimated from few doses,CDC42,0.731 µM
same,potency estimated from few doses,TGFBR1; [1],0.946 µM
Cl.c1ccc(-c2nc3n(c2-c2ccc4c(c2)OCO4)CCC3)nc1 [SB-400868-A],potency estimated from few doses,ACVR1B; [1],0.087 µM
same,potency estimated from few doses,CSNK1A1; [1],0.369 µM
same,potency estimated from few doses,CSNK1D; [1],0.15 µM
same,potency estimated from few doses,CSNK1E; [1],0.262 µM
same,potency estimated from few doses,MAP2K4,1.9 µM
Fc1ccc(-c2nn3ccccc3c2-c2ccncc2)cc1 [GW434756X],potency estimated from few doses,"ACVR1B; compound concentrations: 100 nM and 1000 nM (sheet 'Samples'), CATDS: 6.8235886805588605E-2",1.23 µM
same,potency estimated from few doses,CIT; CATDS: 6.8145894715466407E-2,1.23 µM
same,potency estimated from few doses,"CSNK1A1; compound concentrations: 100 nM and 1000 nM (sheet 'Samples'), CATDS: 7.0903830983545899E-2",1.12 µM
same,potency estimated from few doses,"CSNK1D; compound concentrations: 100 nM and 1000 nM (sheet 'Samples'), CATDS: 0.180022890791455",0.233 µM
same,potency estimated from few doses,"CSNK1E; compound concentrations: 100 nM and 1000 nM (sheet 'Samples'), CATDS: 9.3100036539018993E-2",0.644 µM
same,potency estimated from few doses,DJA1,1.24 µM
same,potency estimated from few doses,GAK,1.44 µM
same,potency estimated from few doses,MAPK10,1.12 µM
same,potency estimated from few doses,MAPK14; CATDS: 8.8352679979738905E-2,0.709 µM
same,potency estimated from few doses,MAPK9,1.42 µM
same,potency estimated from few doses,MAPKAPK2; CATDS: 0.114976727477382,0.449 µM
same,potency estimated from few doses,PKN3; CATDS: 6.6861054791119798E-2,1.29 µM
same,potency estimated from few doses,PRKCQ,1.16 µM
Cl.Cl.c1ccc(-c2cc3ccncc3cc2OC2CCNCC2)cc1.c1ccc(-c2cc3ccncc3cc2OC2CCNCC2)cc1 [GSK1122999D],potency estimated from few doses,ACVR1B; [1],1.16 µM
same,potency estimated from few doses,ADCK1,1.28 µM
same,potency estimated from few doses,PIK3CA,0.287 µM
same,potency estimated from few doses,PIK3CD,0.179 µM
same,potency estimated from few doses,PKN1,2.03 µM
same,potency estimated from few doses,PKN2,2.04 µM
same,potency estimated from few doses,RAB5C,1.19 µM
same,potency estimated from few doses,TTN,0.886 µM
CSc1cccc2c(-c3ccncn3)c(-c3ccc(F)cc3)nn12 [GW514786X],potency estimated from few doses,"ACVR1B; compound concentrations: 100 nM and 1000 nM (sheet 'Samples'), CATDS: 0.17509937322487801",0.801 µM
same,potency estimated from few doses,CIT; CATDS: 0.11106465565946499,2.19 µM
same,potency estimated from few doses,"CSNK1D; compound concentrations: 100 nM and 1000 nM (sheet 'Samples'), CATDS: 0.131295791130774",1.42 µM
same,potency estimated from few doses,GRK6,2.22 µM
same,potency estimated from few doses,MAPK14; CATDS: 0.16800162105717001,0.863 µM
same,potency estimated from few doses,MAPKAPK2; CATDS: 0.164691534232419,0.895 µM
same,potency estimated from few doses,PKN3; CATDS: 0.17855560727929401,0.774 µM
Nc1nccc(-c2c(-c3ccc(F)cc3)nn3cc(C(F)(F)F)ccc23)n1 [GW568326X],potency estimated from few doses,"ACVR1B; compound concentrations: 100 nM and 1000 nM (sheet 'Samples'), CATDS: 0.37925228743827699",0.526 µM
same,potency estimated from few doses,"CSNK1D; compound concentrations: 100 nM and 1000 nM (sheet 'Samples'), CATDS: 0.232202944333886",1.31 µM
same,potency estimated from few doses,MAPK14; CATDS: 0.251383978494441,1.1 µM
same,potency estimated from few doses,"TGFBR1; compound concentrations: 100 nM and 1000 nM (sheet 'Samples'), CATDS: 0.196901676551059",2 µM
